Laboratory results as given in PubChem BioAssay AID434955 (Southern Research Specialized Biocontainment Screening …, 2010).
About 880 (0.27%) of roughly 330,000 compounds were called active. Inconclusive results (about 1%) are left out. The rule behind the calls is not given here. These entries were drawn from the full list.

Experiment: beta-lactam sensitization of Mtb H37Rv, H37Rv (AID 434955);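 note: growth measured after seven days incubation then overnight dye step; 0% = bacteria only wells and 100% = bacteria with antibiotic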
Details: M. tuberculosis H37Rv growth with meropenem, percent inhibition, at 25 µM
[1] = measured here: primary screen without meropenem

Row | SMILES | inhibition (stronger effect = higher value) | inhibition [1] [%]
1 | CCOc1ccc2ccccc2c1/C=N/NC(=O)c1c(C)cc(C)[nH]c1=O | -16.1% (inactive) | -1.48
2 | O=C(NCCCCCCCCCNC(=O)C(F)(F)F)C(F)(F)F | 3.21% (inactive) | 10.9
3 | O=C1CC2(CC(c3ccc(Cl)cc3)=NO2)C(=O)N1c1ccccc1 (centres undefined) | -4.42% (inactive) | -1.92
4 | CCCCC1(C(=O)OCC)NC(c2ccc(O)cc2)C2C(=O)N(c3ccccc3)C(=O)C21 (centres undefined) | -5.62% (inactive) | -0.56
5 | O=C(CCCNS(=O)(=O)c1cccc2nsnc12)NCCN1CCN(c2ccccc2F)CC1 | -11.3% (inactive) | -10.3
6 | CCOc1ccc(NC(=S)NC(=O)/C=C/c2ccc(OC)cc2)c([N+](=O)[O-])c1 | -1.27% (inactive) | 1.54
7 | CSc1ccccc1NC(=O)c1ccc2c(c1)CCN2S(C)(=O)=O | -1.11% (inactive) | -0.34
8 | CCOC(=O)c1c(S(=O)(=O)Nc2ccc(CN3CCC(C)CC3)cc2)c(C)n(C)c1C | -2.23% (inactive) | 3.26
9 | Cc1ccc(S(=O)(=O)N2CCC(C(=O)OCC(=O)N(C)c3ccccc3)CC2)cc1C | -8.73% (inactive) | -4.4
10 | CC(=O)NC1(c2ccc(F)cc2)CCN(C(=O)c2c(F)cccc2F)CC1 | 8.64% (inactive) | 0.61
11 | O=C(NCC1CCCO1)C(C(=O)c1ccccc1)n1cc(Cl)ccc1=O (centres undefined) | 6.75% (inactive) | -1.73
12 | O=C(NCc1ccc(F)cc1)C1CCN(C(=O)Nc2ccc(F)cc2)CC1 | -23.9% (inactive) | -6
13 | CC(Nc1nc(C(F)(F)F)nc2ccccc12)c1cccs1 (centres undefined) | 4.44% (inactive) | 8.98
14 | CCOC(=O)C1=C(CCc2ccccc2)NC(=O)NC1c1ccc2ccccc2c1 (centres undefined) | 30% (inactive) | 52.5
15 | COc1ccccc1NC(=O)COC(=O)CNC(=O)C1CCCCC1 | -1.14% (inactive) | -2.95
16 | CN(C)Cc1ccccc1C1(O)c2ccccc2CSc2ccccc21 (centres undefined) | -0.96% (inactive) | 2.09
17 | CCN(CC)CCn1c(=S)[nH]c2ncccc2c1=O | -13.3% (inactive) | -17.8
18 | CC(=O)Nc1ccc(N2C(=O)CC(Sc3nccc(C)n3)C2=O)cc1 (centres undefined) | -4.91% (inactive) | -1.37
19 | CCOc1ccc(CNC(=O)CCC(=O)N2CCSc3ccccc32)cc1 | -9.71% (inactive) | -7.82
20 | O=C(CCc1nc(-c2ccccc2)no1)Nc1cccc(C(=O)NC2CC2)c1 | 1.26% (inactive) | 4.5
21 | COc1ccc(/C=N/n2c(C)cc(C)cc2=O)cc1 | 3.19% (inactive) | -1.76
22 | COC(=O)c1ccc(NS(=O)(=O)c2cc3c4c(c2)C(C)C(=O)N4CCC3)cc1 (centres undefined) | -8.75% (inactive) | -4.77
